The full ranking holds about 33,000 sequences; the median of “E-score (-0.5 to 0.5)” is about -0.01, and the highest 2% start at about 0.26. Only a selection was taken, and the highest values are over-represented in it overall.
molecular target: Ste12 (UniProt P13574); test: PBM E-score (8-mer binding enrichment) (E-score (-0.5 to 0.5)); higher = stronger / more preferred TF binding; settings: protein concentration: 200 nM; construct: GST-DNA-binding domain
Method in brief: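 Full-length yeast transcription factors or their DNA-binding domains, GST-tagged and expressed with PURExpress, were applied at about 100-200 nM to universal all-10-mer Agilent arrays. These arrays had been made double-stranded by primer extension on fresh or once-stripped slides. Detection used fluorescent anti-GST, normalisation used masliner, and E-scores for ungapped eight-base words pooled with reverse complements came from the Universal PBM Analysis Suite.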

Chain of UniProt P13574 (P13574 whole entry, the tested form may be a part): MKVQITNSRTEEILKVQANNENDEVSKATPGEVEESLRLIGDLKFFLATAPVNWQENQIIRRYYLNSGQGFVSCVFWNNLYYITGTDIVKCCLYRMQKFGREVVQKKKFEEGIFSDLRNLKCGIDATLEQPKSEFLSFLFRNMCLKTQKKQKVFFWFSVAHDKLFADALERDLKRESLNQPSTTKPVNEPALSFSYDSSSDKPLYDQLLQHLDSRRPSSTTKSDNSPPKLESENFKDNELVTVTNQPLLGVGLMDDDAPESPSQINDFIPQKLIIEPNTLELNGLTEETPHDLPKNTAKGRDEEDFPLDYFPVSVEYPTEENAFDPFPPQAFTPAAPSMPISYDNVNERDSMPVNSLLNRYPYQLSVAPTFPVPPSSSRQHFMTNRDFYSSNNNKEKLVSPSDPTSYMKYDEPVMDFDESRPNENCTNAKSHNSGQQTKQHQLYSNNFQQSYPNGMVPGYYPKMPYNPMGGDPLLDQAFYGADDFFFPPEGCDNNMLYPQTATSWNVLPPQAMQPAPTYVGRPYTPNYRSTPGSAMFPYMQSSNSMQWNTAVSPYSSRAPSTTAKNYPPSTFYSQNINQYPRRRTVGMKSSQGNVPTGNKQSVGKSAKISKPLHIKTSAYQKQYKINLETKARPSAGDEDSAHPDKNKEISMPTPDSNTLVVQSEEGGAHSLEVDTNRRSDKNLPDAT

Sequence | PBM E-score
CCGGTCTA | -0.191
CAAAAACA | 0.153
AAGAGTTG | -0.149
AATGTTAA | 0.102
GTGTTACA | 0.19
ATTGTGTA | 0.274
ATCGAGCC | -0.0583
ACGTTCTC | 0.0364
CATTCATA | 0.296
CAACAACC | 0.0311
TACGCAAA | -0.0817
GAGTTGGA | 0.0912
CCATGAAG | -0.0229
ATTAAAAT | 0.32
CACGTTTC | 0.285
ACTGGTCT | -0.117
CTGGGGTA | -0.145
CGGAGAAG | -0.00086
CGGTGGAC | -0.157
AAAATTGA | 0.226
AGAAGAGC | -0.161
AAACCTTC | -0.0506
ATACACAC | -0.0713
CACTCGCC | -0.0182
AAGCCGGC | 0.0834
AAATTGAA | 0.185

Sequence | PBM E-score
CGATGAAC | 0.124
AAAAATCT | 0.318
AATTTTCG | 0.128
GTTTGAAA | 0.409
CTGACTAA | -0.00263
CTTCAAAA | 0.191
ACTAGAAA | 0.244
ATATTTAC | 0.219
GCTTTTTA | 0.271
GGTGCGAA | 0.2
ACAAACCA | 0.00217
TCACAGGA | 0.122
AAATAAAG | 0.172
AAGGCGGC | -0.0929
TCTGAACA | 0.0453
TATAAAGA | 0.0307
GGATGAAC | -0.196
AGTCTAAT | 0.00604
CCGTTTTA | 0.304
AAAAACGG | 0.174
ACATCTTC | 0.261
AAGGTGAG | 0.00195
AGGAAACC | -0.0955
AGTTTCAG | 0.464
CTGTGTCA | 0.0491
CTTTAAAG | -0.0155

Sequence | PBM E-score
AAACAAGT | 0.149
AGCAAACC | 0.194
TAACGCGA | 0.0877
AATCTTAT | 0.0186
AGTGCAAA | 0.101
CGCGGGGA | 0.333
CGGATAAA | 0.149
CAACAGCC | -0.0347
GAGTTTCC | -0.00944
TGCTGAAA | 0.24
TAATGAAA | 0.155
CGTGTGAA | 0.14
AAAGCAAA | 0.148
AATTTTAG | 0.105
AAACTGAA | 0.268
CCCCCTCC | -0.121
AAACAATA | 0.274
CTCCCCTC | 0.28
CACTTTGA | -0.032
GAAATAAC | 0.121
CCTTTAAA | 0.0788
GGCAAGAA | 0.0412
AACAGTAT | 0.108
AATTTTAC | 0.251
CCAAACGA | 0.0156
GCCGCAGC | 0.00254

Sequence | PBM E-score
AATTTTGG | 0.104
AAAATTAA | 0.134
TGATTACA | -0.00637
ATAAAACA | 0.368
GAATTTCA | -0.0538
AAAAAAAT | 0.337
CAAATTTA | 0.217
TTATAAAA | 0.268
ATATTTAA | 0.347
CTCGCACA | 0.127
GCCACAGC | -0.299
AAACTTTA | 0.294
TCCGCCCA | -0.107
CGTGGAAA | 0.19
CTTTTAAA | 0.255
GCAAGGGA | -0.0936
GCCCCTCC | 0.445
AAAAAACG | 0.269
CAACAGTG | 0.104
CGTTTGAG | 0.111
AGTATCAA | 0.217
ATTTTCCG | 0.318
TAAAAATA | 0.318
CCGAAAAG | 0.235
GCGGAAAA | 0.253
GTTGCGAA | 0.093

Sequence | PBM E-score
GTTTTGAA | 0.189
CTGAAAAA | 0.0763
CATTTTAG | 0.267
GGAGGGGA | 0.366
ATTTTTGG | 0.183
CATTGACG | 0.0435
CCAGGCTC | -0.124
CGCTCCTC | -0.106
CGACAGAC | -0.00066
GGACAGAA | 0.136
GGTCCTTA | 0.0224
ATTCAAAG | 0.145
ATAAAGCC | 0.00222
GAAAAACA | 0.21
AAAAAGAC | 0.153
CTTGTTAC | 0.129
GGACATAA | 0.0357
AGAAACGA | 0.207
CACAGGTA | 0.0125
AAAACAGA | 0.295
GTTTTTCA | 0.217
CCCGTTTA | 0.0626
CCCTAACG | -0.00496
ATACATAC | 0.134
CGATACAA | 0.0267
GGGGCTAA | -0.0575

Sequence | PBM E-score
AAAACGGA | 0.273
CGTAGAAA | -0.0538
GCCTCCCC | 0.305
CCGCCTTA | 0.0555
AACAAAAG | 0.119
AACAAGTT | 0.154
AATCAGAG | 0.0937
GTGCAAGA | -0.145
ATCTAAAA | 0.285
AAATCTGG | 0.21
AGGTGAAA | 0.235
AAGCTCAG | -0.179
AGATTAAT | 0.0881
CTGTTTGA | 0.308
AATGAATC | 0.16
AGGCCAGC | -0.157
ACTTTAAG | 0.225
AATTAAAA | 0.308
CCGCAAGC | -0.226
ATCCAATG | -0.165
CCCCTCCG | 0.171
AATGTTTG | 0.0124
TGTGAAAA | 0.216
CATGATCA | 0.0535
CTGGTCGA | -0.196
CTAATAAA | 0.145

Sequence | PBM E-score
GCGGCAGA | -0.128
AGGTCAGA | -0.113
CTGTTACA | 0.378
GAGATGAA | 0.156
GTCGAAAC | 0.128
ACCAACCT | 0.0089
ATTGTGTG | -0.0472
GATACAAA | 0.134
ATTGAAAC | 0.398
AAGCAATA | 0.0028
CAAACGGA | 0.0164
CGTGAAAC | 0.364
AAACGAAA | 0.248
CATAAAAA | 0.175
ACCAGTCT | -0.25
TCCCTCCA | -0.191
GAAACACA | 0.408
CCATTTCG | -0.219
AGTAGGCG | -0.256
CCCGCCCA | 0.332
GCGTTTAC | -0.0566
AATGCTAG | -0.181
ATAATATA | 0.301
AGTCTAGC | -0.223
TATCAACA | 0.149
ACTTTTAC | 0.263

Sequence | PBM E-score
CCGTTACA | 0.318
CACTTTAA | 0.159
CGCCCCAC | 0.272
AACCCTGA | 0.305
GCCGCCCC | 0.307
CCTCCCCG | 0.283
CTGACCGC | 0.123
TGTTTGAA | 0.378
CCTCGCAA | 0.18
AACGTTTA | 0.00807
AGCTGTTG | -0.0338
AACATTAT | 0.125
AACCCAGA | -0.108
CAACTGAA | 0.201
CATCCCAA | 0.0892
AACCTTAT | 0.138
TCATGACA | 0.178
GGGGTGGA | 0.00832
GACCATGC | -0.139
ATTAATTG | 0.237
CACCGCAC | -0.00376
ACGGCATG | -0.107
AAAAAATC | 0.363
CCCGTCTA | -0.125
ATCTGATG | 0.109
ATATGAAC | 0.154

Sequence | PBM E-score
GTAGCTAC | -0.201
ACCAACAA | 0.269
AGCTTGAA | -0.0125
ACCTACCT | 0.0101
AAGTTACG | 0.0247
ATTTTTGA | 0.298
AATAATAG | 0.0434
CCGGTTTC | 0.298
GAAATAAA | 0.282
CACGAAAC | 0.266
TTATGCAA | 0.0901
ATGTAACA | 0.288
TAAGCCAA | 0.00854
TAGAGAAA | 0.0197
CAGGGCCC | -0.148
AAGAAATC | -0.0981
CTTAAAAG | -0.0909
CCGTTAAG | -0.177
ACACTTCC | -0.0741
GGTTACTA | 0.0972
AAAGTTGA | 0.111
AAGGGAGG | -0.0233
CCTGTTTA | 0.0871
ACTACATG | 0.0147
AACAGAAG | -0.0718
ACCATAAT | 0.114

Sequence | PBM E-score
GAATTCTA | 0.107
CTCGTTTA | 0.0722
AATTAAAT | 0.156
AAGATTGC | -0.0392
CGTCGCGC | 0.00057
CAACATCA | 0.0676
AATAAGAT | 0.00235
CTTTATTA | 0.112
ATAAACCC | 0.211
CGATCTTC | -0.0861
TGGCATAA | 0.307
CCCACCCC | 0.391
CCGCCCCC | -0.00614
GGAAAACC | 0.0776
AACTCTCC | -0.129
AAAATTAG | 0.31
AGGGGAGA | -0.0864
ATAAAAGG | 0.0863
TCAAAAAA | 0.32
ACAGGTCT | -0.267
CAATATAC | 0.116
AAAATGAG | 0.124
AAACGTGG | 0.0452
TGATAAAA | 0.266
GATAGAAC | 0.0461
AAGTTTCC | 0.11

Sequence | PBM E-score
CTTTGAGA | 0.114
CAGAAAAC | 0.133
GATGAACC | 0.062
GCATCAGC | 0.034
CGAGGTAG | -0.219
AAATAGAC | -0.0352
GAACAAAC | 0.181
AAACAAAC | 0.263
AAAACTCG | 0.125
TATGGAAA | 0.292
CATACCAA | -0.0054
GCCCTCCC | 0.115
CAAACCCA | 0.262
TAGATGAA | 0.279
GTACCAAA | 0.0457
TAACCCAA | 0.182
ACGGAGTG | -0.043
ATTGTTTG | 0.184
AAGCAGAA | 0.109
CGAAAAAC | 0.0959
AAAGATAC | 0.0821
ACAAGAAA | 0.28
CCGCAGCG | -0.033
CAATCCCA | -0.0795
CAATCTCC | -0.00169
AGAAAACG | 0.0569

Sequence | PBM E-score
ACGCCAGT | -0.084
AGGTTTCA | 0.451
CCCCGTAC | -0.0713
ACATCTCA | -0.0976
GCGCACCC | -0.0102
CACACTTC | 0.00873
CGTATAAC | -0.0972
GGTTCTCA | 0.0128
CGAGCCGA | -0.0584
CAAACACG | 0.17
AACGAAAC | 0.314
CTGTATCA | 0.207
GTAAAAAC | 0.206
CTCTTATA | 0.267
AGATTTAA | 0.0444
AAAAAATA | 0.267
AATTAATG | 0.232
AAAACGCT | 0.0239
GCCCCGAC | -0.135
CCAACGCG | -0.107
CGATAAAA | 0.171
AGGTTTCC | -0.0692
CTGCAAGC | -0.141
CGTTTTAA | 0.319
CCCCGTTA | -0.00038
TGGGCCAA | -0.177

Sequence | PBM E-score
ACAAAACC | 0.171
TCAGACGA | -0.0271
AGAAATAA | 0.207
ACATAAAA | 0.17
GTATCAAA | 0.293
AAAGTTTA | 0.199
ATGTAAAA | 0.349
AAACAGTT | 0.245
AATTTAAT | 0.159
CGTAGCAA | 0.00941
AATGATAC | 0.278
GTATAAAA | 0.241
CCCAGCGA | -0.0316
ATTTAAAT | 0.327
CACTGAAA | 0.322
ACCTATGA | -0.21
GTAATTTA | 0.223
TGAAAAAA | 0.293
AGGCGGGC | 0.0738
GCTTTCAC | 0.0706
CGAGCGCA | 0.0982
CCGTTGCC | -0.253
GACTAGGA | -0.047
TCCATAAA | 0.11
AAACGTGT | 0.123
ATCGTTTG | 0.0575

Sequence | PBM E-score
TCTCTCAA | 0.0783
CTCAACGA | -0.137
ATAGCAAA | 0.0867
CATCAAAA | 0.221
TGGTGAAA | 0.277
ATTTGAAA | 0.366
CGCCCCTC | 0.351
CGTGCGTA | -0.0557
ACGTTTGG | 0.127
GATTCGAA | 0.277
CGCGCGTC | 0.0795
AAACAACT | 0.174
CTAAAATA | 0.181
CTTGAAAG | -0.0999
GGAGTAGA | -0.0759
ATTGAGGG | -0.124
GAATATAA | 0.161

Reference: the supplement of paper PMC3334620
